Laboratory results reported in PubChem BioAssay AID1063 (University of Pittsburgh Molecular Library Screening Center, 2008).
The whole screen tested about 200,000 compounds, of which about 18,000 (9%) were called active. What follows is part of a selection rich in actives, with near analogues and random picks from the rest. Values without a mark were called inactive. Cut-off read from the data, not from the text of the source: active = inhibition above about 50%; inactive = the rest.

Experiment: Leishmania major promastigote growth inhibition, primary screen (AID 1063);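 note: promastigotes grown with compound for 44 hours at 28 °C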
Settings: Leishmania major promastigotes, resazurin fluorescence viability; at 10 µM; stronger effect = higher value
Work on `COC(=O)c1cccc([N+](=O)[O-])c1CS(=O)(=O)c1ccc(C)cc1` yielded an inhibition of -1.5%. Work on `COc1ccc(S(=O)(=O)NCC2CCCN(C(=O)c3occc3C)C2)cc1` (stereo unspecified) yielded an inhibition of -1.89%. With `Cc1[nH]c(=O)c(C(=O)/C=C/c2ccccc2)c2c1CCCC2` the inhibition was 98.8% (active). In the case of `O=C(/C=C/c1ccccc1)Oc1coc(CSc2ncccn2)cc1=O`, the inhibition is reported as -7.34%. Compound `Cc1ccc(Nc2nc(CSc3nnc(-c4ccncc4)n3-c3ccccc3C)cs2)cc1` has an inhibition of 28.5%. For `OCCC1CN(Cc2cnc(-c3ccccc3)s2)CCN1CCc1ccccc1` (stereo unspecified), the inhibition was 83.7% (active). With `COC(=O)c1ccc(CSc2nncn2N)cc1` the inhibition was -3.29%. `CCC(=O)c1ccc(OCC(O)CN2CCN(c3cccc(C(F)(F)F)c3)CC2)cc1` (stereo unspecified) showed an inhibition of 13.7%. In the case of `COc1ccc(C2(CNC(=O)Cc3ccc(OC)c(OC)c3)CCCC2)cc1`, the inhibition is reported as 0.15%. In the case of `CCN(CC)C(=O)C(=O)c1cn(CC(=O)NCc2ccc3c(c2)OCO3)c2ccccc12`, the inhibition is reported as -5.27%. For `CC(=O)c1cnc(-c2ccccc2)s1`, the inhibition was -5.94%. In the case of `C=CCn1nc(-c2ccccc2)c2c(C)onc2c1=O`, the inhibition is reported as 2.35%. `Cc1nccn1CCCNC(=O)CC1C(=O)NCCN1Cc1ccc(Cl)c(F)c1` (stereo unspecified) gave an inhibition of 5.03%. With `c1ccc(C2CCC(N3CCC(N4CCCCC4)CC3)CC2)cc1` (stereo unspecified) the inhibition was 92.2% (active). For `CCCC(=O)NC(=S)Nc1ccc(CN2CCOCC2)cc1`, the inhibition was 5.07%. For `Cc1ccc(S(=O)(=O)N2CCN(S(=O)(=O)N3CCOCC3)CC2)cc1`, the inhibition was -6.92%. Compound `O=C(O)c1ccc(NC(=O)C2CCCCC2)cc1` has an inhibition of -6.65%. Work on `O=C(NCc1ccc2c(c1)OCO2)c1ccc2c(c1)C(=O)N(CC1CCCO1)C2=O` (stereo unspecified) yielded an inhibition of -1.97%. In the case of `Cc1cc(N2CCN(S(=O)(=O)c3ccc(C)c(C)c3)CC2)c2ccccc2n1`, the inhibition is reported as 98.6% (active). For `CN(C)c1ccc(C(CNC(=O)c2ccc(F)cc2)c2c[nH]c3ccccc23)cc1` (stereo unspecified), the inhibition was 96.3% (active). With `CC(=O)NCCC(=O)Nc1nc(C)c(Cc2ccc3c(c2)OCO3)s1` the inhibition was 55.9% (active). Compound `Nc1nnc(SCn2nnc3ccccc3c2=O)s1` has an inhibition of -7.44%. For `Cc1ccc(C)c(-n2nnnc2SCC(=O)c2c(N)n(C)c(=O)n(C)c2=O)c1`, the inhibition was -5.78%. For `Cc1ccc(CNC(=O)CCNS(=O)(=O)c2ccc(Br)s2)cc1`, the inhibition was -6.86%. `Cc1ccc(S(=O)(=O)NCCc2nnc3ccc(SCc4cccnc4)nn23)cc1` showed an inhibition of -6.61%. For `CS(=O)(=O)N(CC(=O)N1CCCC1)Cc1ccccc1`, the inhibition was -5.77%.
